The record followed here is PubChem BioAssay (EPA / NIEHS).

SMILES strings stand for the structures. Where “and” joins values, the source holds several entries; their conditions need not be identical. Equal values may be shown once. Inconclusive results are not listed. Calls of active or inactive are those of the source. The calls were made as follows, unless noted: active = hit-call score of the fitted dose curve at least 0.9, where 1 is the maximum; inactive = score below 0.9.

Test [1] deals with Steroid hormone receptor ERR1 (Homo sapiens) (UniProt P11474). Kind of test: ATG_ERRa_TRANS: Attagene TRANS-FACTORIAL HepG2 Assay for human Estrogen-Related Receptor alpha (ERRa) (AID 2282971; active = hit-call score of the fitted dose curve at least 0.9, where 1 is the maximum). The conditions noted are these: HepG2 Attagene TRANS reporter, ERRa transactivation. An outline of the steps:
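HepG2 cells transiently transfected with multiplexed GAL4-UAS reporter units reading chimeric ERRa-Gal4 activity; 24 h compound exposure. Reporter mRNA measured by RT-PCR, 6-FAM labelling, HpaI digest and capillary electrophoresis; gain of signal fitted versus DMSO baseline.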

Read-out in test [2]: Interferon-gamma inducible Protein 10 (IP10), CXCL10 (gene 3627)
Description: BSK_KF3CT_IP10: BioMAP Diversity Plus: KF3CT Assay for Interferon-gamma inducible Protein 10 (IP10) Biomarker Activity (AID 2283068). The conditions noted are these: primary human keratinocytes with fibroblasts; actives raise or lower the signal. An outline of the steps: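 ELISA read-out of IP-10 after 24 h chemical dosing of human skin primary co-culture (keratinocytes, foreskin fibroblasts). Gain or loss of signal relative to DMSO, bidirectional curve fit.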

Read-out in test [3]: Interleukin-1 alpha (IL1a), IL1A (gene 3552)
Description: BSK_KF3CT_IL1a: BioMAP Diversity Plus: KF3CT Assay for Interleukin-1 alpha (IL1a) Biomarker Activity (AID 2283070). The conditions noted are these: primary human keratinocytes with fibroblasts; actives raise or lower the signal. An outline of the steps:
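Primary human keratinocyte plus foreskin fibroblast co-culture, dosed and measured at 24 h in 96-well plates. IL-1a level quantified by ELISA; bidirectional fit relative to DMSO.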

Read-out in test [4]: TIMP metallopeptidase inhibitor 2 (TIMP2), TIMP2 (gene 7077)
Description: BSK_KF3CT_TIMP2: BioMAP Diversity Plus: KF3CT Assay for TIMP metallopeptidase inhibitor 2 (TIMP2) Biomarker Activity (AID 2283071). The conditions noted are these: primary human keratinocytes with fibroblasts; actives raise or lower the signal. In a few lines:
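Co-culture of human primary keratinocytes and foreskin fibroblasts, measured 24 h after chemical dosing. TIMP-2 quantified by ELISA and fitted in both directions relative to DMSO. Cytotoxicity checked in parallel cultures by SRB total-protein staining.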

Read-out in test [5]: Matrix Metallopeptidase 9 (MMP9), MMP9 (gene 4318)
Kind of test: BSK_KF3CT_MMP9: BioMAP Diversity Plus: KF3CT Assay for Matrix Metallopeptidase 9 (MMP9) Biomarker Activity (AID 2283074).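 As to AC50: MMP9 protein level quantified by ELISA in the co-culture.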 The conditions noted are these: primary human keratinocytes with fibroblasts; actives raise or lower the signal. In a few lines: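 Human keratinocyte and foreskin fibroblast co-culture exposed to chemicals for 24 h; MMP9 biomarker measured by ELISA, bidirectional fitting relative to DMSO; cytotoxicity tracked by SRB total protein staining in parallel cultures.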

Read-out in test [6]: urokinase plasminogen activator (uPA), PLAU (gene 5328)
Kind of test: BSK_KF3CT_uPA: BioMAP Diversity Plus: KF3CT Assay for urokinase plasminogen activator (uPA) Biomarker Activity (AID 2283075). The conditions noted are these: primary human keratinocytes with fibroblasts; actives raise or lower the signal. An outline of the steps: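 Primary human keratinocyte/foreskin fibroblast co-culture exposed to chemical; uPA measured by ELISA at 24 h. Bidirectional fit versus DMSO, with parallel SRB total-protein staining for cytotoxicity.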

Read-out in test [7]: CD40, CD40 (gene 958)
Description: BSK_LPS_CD40: BioMAP Diversity Plus: LPS Assay for CD40 Biomarker Activity (AID 2283076). The conditions noted are these: primary human HUVEC with PBMC; actives raise or lower the signal. An outline of the steps: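 Primary human umbilical vein endothelial cells co-cultured with peripheral blood mononuclear cells, LPS-stimulated, were dosed with chemical and read 24 h later. CD40 levels were measured by ELISA and fitted bidirectionally against DMSO as negative control and baseline.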

Read-out in test [8]: E-selectin (Homo sapiens) (UniProt P16581)
Kind of test: BSK_LPS_Eselectin: BioMAP Diversity Plus: LPS Assay for Eselectin Biomarker Activity (AID 2283077). The conditions noted are these: primary human HUVEC with PBMC; actives raise or lower the signal. In a few lines:
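Human umbilical vein endothelial cells co-cultured with peripheral blood mononuclear cells under LPS stimulation; E-selectin measured by ELISA 24 h after chemical dosing. Activity fitted bidirectionally against DMSO as negative control and baseline.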

Test [9] in a line: BSK_LPS_SRB: Viability Assessment in the BioMAP Diversity Plus: LPS Assay (AID 2283079).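 Also: total protein by sulforhodamine B absorbance as a cytotoxicity measure; measured one day after compound addition; fitted in both directions against DMSO so loss or gain of signal counts.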 The conditions noted are these: primary human HUVEC with PBMC. An outline of the steps:
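Human umbilical vein endothelial cells co-cultured with PBMC (LPS system) were dosed for 24 h. Total protein was stained with 0.1% sulforhodamine B after 10% TCA fixation, read at 560 nm, and fitted bidirectionally against DMSO baseline.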

Read-out in test [10]: Macrophage colony-stimulating factor (MCSF), CSF1 (gene 1435)
Description: BSK_LPS_MCSF: BioMAP Diversity Plus: LPS Assay for Macrophage colony-stimulating factor (MCSF) Biomarker Activity (AID 2283083). The conditions noted are these: primary human HUVEC with PBMC; actives raise or lower the signal. An outline of the steps: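 Human umbilical vein endothelial cells co-cultured with peripheral blood mononuclear cells were exposed to compound for 24 h. M-CSF levels were measured by ELISA, and bidirectional curve fitting used DMSO as the negative control and baseline.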

Read-out in test [11]: Tissue Factor, F3 (gene 2152)
Description: BSK_LPS_TissueFactor: BioMAP Diversity Plus: LPS Assay for Tissue Factor Biomarker Activity (AID 2283084). The conditions noted are these: primary human HUVEC with PBMC; actives raise or lower the signal. In a few lines:
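Human umbilical vein endothelial cells co-cultured with peripheral blood mononuclear cells were dosed and stimulated with LPS. Cell-surface CD142 was quantified by ELISA at 24 h. Activity was fitted bidirectionally against DMSO baseline.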

Read-out in test [12]: Tumor necrosis factor (Homo sapiens) (UniProt P01375)
Description: BSK_LPS_TNFa: BioMAP Diversity Plus: LPS Assay for Tumour Necrosis Factor alpha (TNFa) Biomarker Activity (AID 2283085).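 As to AC50: TNFa protein level quantified by ELISA in the co-culture.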 The conditions noted are these: primary human HUVEC with PBMC; actives raise or lower the signal. In a few lines: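 Human umbilical vein endothelial cells co-cultured with PBMC and stimulated with LPS. TNFa was measured by ELISA 24 h after chemical dosing, fitted bidirectionally relative to DMSO.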

Read-out in test [13]: Vascular cell adhesion molecule 1 (VCAM1), VCAM1 (gene 7412)
Description: BSK_LPS_VCAM1: BioMAP Diversity Plus: LPS Assay for Vascular cell adhesion molecule 1 (VCAM1) Biomarker Activity (AID 2283086). The conditions noted are these: primary human HUVEC with PBMC; actives raise or lower the signal. An outline of the steps: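 Human umbilical vein endothelial cells co-cultured with PBMC and stimulated with LPS; VCAM-1 measured by ELISA 24 h after dosing. Bidirectional curve fitting against DMSO baseline; cytotoxicity tracked in parallel by SRB total-protein staining.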

Read-out in a further test: CD38, CD38 (gene 952)
Description: BSK_SAg_CD38: BioMAP Diversity Plus: SAg Assay for CD38 Biomarker Activity (AID 2283087). The conditions noted are these: primary human HUVEC with PBMC; actives raise or lower the signal. An outline of the steps:
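Human HUVEC plus PBMC co-culture stimulated with superantigen; CD38 measured by ELISA 24 h after chemical dosing. Fluorescence read-out, bidirectional fit against DMSO; cytotoxicity tracked in parallel by SRB and Alamar Blue.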

Read-out in test [14]: CD40, CD40 (gene 958)
Description: BSK_SAg_CD40: BioMAP Diversity Plus: SAg Assay for CD40 Biomarker Activity (AID 2283088). The conditions noted are these: primary human HUVEC with PBMC; actives raise or lower the signal. In a few lines: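 Human umbilical vein endothelial cells co-cultured with PBMC; CD40 levels measured by ELISA with fluorescence read-out 24 h after chemical dosing. Gain or loss of signal fitted bidirectionally against DMSO baseline.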

Read-out in the next test: CD69, CD69 (gene 969)
Kind of test: BSK_SAg_CD69: BioMAP Diversity Plus: SAg Assay for CD69 Biomarker Activity (AID 2283089).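 As to AC50: cell surface CD69 protein quantified by ELISA with fluorescence detection.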 The conditions noted are these: primary human HUVEC with PBMC; actives raise or lower the signal. In a few lines: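 Primary human vascular co-culture (umbilical vein endothelium with peripheral blood mononuclear cells) exposed to test chemical for 24 h. CD69 levels quantified by fluorescence ELISA; DMSO served as negative control for bidirectional fitting.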

Read-out in test [15]: E-selectin (Homo sapiens) (UniProt P16581)
Kind of test: BSK_SAg_Eselectin: BioMAP Diversity Plus: SAg Assay for Eselectin Biomarker Activity (AID 2283091). The conditions noted are these: primary human HUVEC with PBMC; actives raise or lower the signal. An outline of the steps: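 HUVEC co-cultured with PBMC, compound dosed then read at 24 h; E-selectin measured by ELISA. Activity fitted bidirectionally against DMSO as negative control and baseline.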

Test [16] is described as follows: BSK_SAg_PBMCCytotoxicity: PBMC Cytotoxicity Assessment in the BioMAP Diversity Plus: SAg Assay (AID 2283093).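 Also: PBMC viability measured as Alamar Blue reduction fluorescence at 546/580 nm; fitted both ways against DMSO so a hit may be loss or gain of signal.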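 As to AC50: PBMC superantigen activated with SEB plus TSST-1 one hour after compound addition.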 The conditions noted are these: primary human HUVEC with PBMC. In a few lines: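 HUVEC/PBMC co-culture; PBMC exposed to chemical 1 h before SEB and TSST-1 activation (20 ng/mL each), incubated 90 h, then Alamar Blue 6 h, fluorescence 546/580 nm. Bidirectional fit versus DMSO baseline.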

Read-out in test [17]: Interleukin-8 (IL8), CXCL8 (gene 3576)
Kind of test: BSK_SAg_IL8: BioMAP Diversity Plus: SAg Assay for Interleukin-8 (IL8) Biomarker Activity (AID 2283094). The conditions noted are these: primary human HUVEC with PBMC; actives raise or lower the signal. In a few lines:
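Human umbilical vein endothelial cells co-cultured with PBMC, stimulated with superantigen; IL-8 measured by ELISA 24 h after chemical dosing. Bidirectional fitting versus DMSO; SRB staining in parallel cultures tracks cytotoxicity.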

A short description of test [18]: BSK_SAg_Proliferation: Cell Proliferation Assessment in the BioMAP Diversity Plus: SAg Assay (AID 2283095). The conditions noted are these: primary human HUVEC with PBMC. In a few lines:
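Human umbilical vein endothelial cells co-cultured with PBMC; sulforhodamine B total-protein staining (0.1% SRB after 10% TCA fixation, absorbance 560 nm) at 96 h in sub-confluent culture. Fitted bidirectionally against DMSO.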

Chain of Tumor necrosis factor (Homo sapiens) (P01375 whole entry, looked up): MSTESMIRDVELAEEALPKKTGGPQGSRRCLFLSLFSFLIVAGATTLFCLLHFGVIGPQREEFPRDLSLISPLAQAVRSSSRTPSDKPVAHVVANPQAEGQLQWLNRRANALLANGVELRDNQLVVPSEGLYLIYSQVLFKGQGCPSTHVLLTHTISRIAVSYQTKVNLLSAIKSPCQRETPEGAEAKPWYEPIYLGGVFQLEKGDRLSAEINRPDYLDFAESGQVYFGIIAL
Chain of E-selectin (Homo sapiens) (P16581 whole entry, looked up): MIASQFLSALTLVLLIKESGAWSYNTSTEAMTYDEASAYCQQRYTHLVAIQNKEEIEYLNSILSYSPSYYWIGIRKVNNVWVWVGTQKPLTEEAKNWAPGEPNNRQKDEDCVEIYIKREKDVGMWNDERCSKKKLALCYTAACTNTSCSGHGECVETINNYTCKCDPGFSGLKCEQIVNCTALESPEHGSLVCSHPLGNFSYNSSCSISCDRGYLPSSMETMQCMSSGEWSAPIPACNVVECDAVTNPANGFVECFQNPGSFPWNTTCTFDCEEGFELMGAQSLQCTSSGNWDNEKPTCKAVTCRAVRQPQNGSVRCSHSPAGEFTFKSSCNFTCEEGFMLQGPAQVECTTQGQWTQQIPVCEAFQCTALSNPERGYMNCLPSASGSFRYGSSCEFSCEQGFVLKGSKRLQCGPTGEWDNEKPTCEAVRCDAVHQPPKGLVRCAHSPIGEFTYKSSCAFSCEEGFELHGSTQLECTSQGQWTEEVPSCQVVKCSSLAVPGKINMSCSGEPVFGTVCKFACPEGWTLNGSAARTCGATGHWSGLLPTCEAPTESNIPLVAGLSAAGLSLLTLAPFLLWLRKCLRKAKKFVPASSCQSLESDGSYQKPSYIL
Chain of Steroid hormone receptor ERR1 (Homo sapiens) (P11474 whole entry, looked up, the tested form may be a part): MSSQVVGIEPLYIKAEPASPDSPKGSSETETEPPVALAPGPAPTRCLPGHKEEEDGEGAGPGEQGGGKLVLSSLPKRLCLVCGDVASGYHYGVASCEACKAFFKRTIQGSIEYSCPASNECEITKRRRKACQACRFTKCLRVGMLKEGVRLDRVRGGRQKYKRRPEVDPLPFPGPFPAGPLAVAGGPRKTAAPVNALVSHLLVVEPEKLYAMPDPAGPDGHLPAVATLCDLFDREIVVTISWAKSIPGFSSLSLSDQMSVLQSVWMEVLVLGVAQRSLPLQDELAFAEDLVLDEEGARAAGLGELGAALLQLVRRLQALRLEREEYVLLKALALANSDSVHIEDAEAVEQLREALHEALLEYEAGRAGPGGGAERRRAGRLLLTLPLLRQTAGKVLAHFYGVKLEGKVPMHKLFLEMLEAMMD

As a reminder, the AC50 is the concentration giving half of the maximal activity seen. In the case of `Oc1ccc(C2(c3ccc(O)cc3)c3ccccc3-c3ccccc32)cc1`, in test [1], the result was inactive. Further, the AC50 in [2] is 6.03 µM (active) and 7.32 µM (active); in test [3], 8.68 µM (active) and 6.35 µM (active); in test [4] it was 5.37 µM (active) and 5.43 µM (active); in test [5], 5.39 µM (active) and 5.41 µM (active); in test [6], 8.33 µM (active) and 9.87 µM (active); with CD40, CD40 (gene 958) [7], 12.1 µM (active) and 10.1 µM (active). The AC50 in test [8] was 31.6 µM (active) and 33.9 µM (active); in [9], 13.7 µM (active) and 14.4 µM (active); in [10] it was 33.9 µM (active) and 33.6 µM (active); in test [11], 32 µM (active) and 29.5 µM (active); in [12], 30.9 µM (active) and 36.3 µM (active); in test [13], 15.9 µM (active) and 22 µM (active). For the same molecule, the AC50 in the test with CD38, CD38 (gene 952) is 8.99 µM (active) and 9.75 µM (active); with CD40, CD40 (gene 958) [14], 11.7 µM (active) and 12.5 µM (active); in the test with CD69, CD69 (gene 969), 10.6 µM (active) and 9.45 µM (active); in test [15], 10.2 µM (active) and 7.86 µM (active); in test [16], 12.1 µM (active) and 12.3 µM (active); in test [17] it was 8.55 µM (active) and 9.2 µM (active). The AC50 in [18] was 9.89 µM (active) and 9.81 µM (active).

As to `Cl/C=C\CCl`, in [1], the outcome was inactive.

In the case of `O=[N+]([O-])c1ccc(Cl)cc1`, the outcome in test [2] is “inactive”; in test [3], “inactive”; in [4] it was “inactive”; in [5], “inactive”; in test [6], “inactive”; with CD40, CD40 (gene 958) [7] it was “inactive”. For the same molecule, the outcome in test [8], in test [9], in [10], in test [11], in test [12] and in test [13] was inactive. Moreover, the outcome was “inactive” with CD38, CD38 (gene 952); “inactive” in the test with CD40, CD40 (gene 958) [14]; “inactive” in the test with CD69, CD69 (gene 969); “inactive” in test [15]; “inactive” in [16]; “inactive” in test [17]. In addition, in test [18], the outcome was inactive.
